USP28 block: inhibitors of human USP28 deubiquitinase | AID 1645857, 2021 | hit rate 3% among 47,000 | purified USP28, Ub-rhodamine cleavage fluorescence, 30 min | Ubiquitin carboxyl-terminal hydrolase 28 (Homo sapiens), Q96RU2 | inhibition, % at 25 µM
OTUD3 block: inhibitors of human OTUD3 deubiquitinase; inhibition, % at 25 µM; hit rate 0.7% among 47,000; OTU domain-containing protein 3 (Homo sapiens), Q5T2D3; purified OTUD3, Ub-rhodamine fluorescence, 2 h
USP17 block: inhibitors of human USP17 deubiquitinase. purified USP17, Ub-rhodamine cleavage fluorescence, 3 h. inhibition, % at 50 µM. hit rate 6.5% among 47,000. AID 1645855, 2021
USP30 inh: inhibitors of human USP30 deubiquitinase; Ubiquitin carboxyl-terminal hydrolase 30 (Homo sapiens), Q70CQ3; purified USP30, Ub-rhodamine cleavage fluorescence; inhibition, % at 25 µM; hit rate 5.3% among 47,000
Target sequence (Q70CQ3 whole entry, looked up): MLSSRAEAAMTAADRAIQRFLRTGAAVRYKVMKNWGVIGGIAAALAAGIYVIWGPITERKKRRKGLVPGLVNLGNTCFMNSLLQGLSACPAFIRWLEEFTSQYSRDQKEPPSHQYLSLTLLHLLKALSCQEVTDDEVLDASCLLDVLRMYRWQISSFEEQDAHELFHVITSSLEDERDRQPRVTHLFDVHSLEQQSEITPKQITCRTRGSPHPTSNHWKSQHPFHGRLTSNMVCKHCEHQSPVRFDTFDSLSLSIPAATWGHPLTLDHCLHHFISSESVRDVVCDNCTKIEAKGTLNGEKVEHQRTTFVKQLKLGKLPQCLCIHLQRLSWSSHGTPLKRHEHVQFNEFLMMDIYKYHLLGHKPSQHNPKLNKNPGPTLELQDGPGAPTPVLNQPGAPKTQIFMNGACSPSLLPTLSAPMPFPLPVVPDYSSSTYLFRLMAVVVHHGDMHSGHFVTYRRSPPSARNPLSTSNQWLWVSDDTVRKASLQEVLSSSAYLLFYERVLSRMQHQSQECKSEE
Starred values were filed as active, the others as inactive; i = inactive; . = no result shown. Only some compounds are listed: those with a hit (about 11% of all), similar ones and a draw of the others. Cut-off read from the data, not from the text of the source: active = inhibition above about 30%; inactive = the rest.

SMILES	USP28 block	OTUD3 block	USP17 block	USP30 inh
CCOc1ccc(-n2c(SCC(=O)N3CC(=O)Nc4ccccc43)nnc2-c2ccc(OC)cc2)cc1	35*	-9	51*	17
COc1ccc(NC(=O)C2c3ccccc3C(=O)N(C3CCCC3)C2c2cccs2)cc1OC (centres undefined)	26	17	56*	16
N#Cc1cn2c(nc1-c1ccc(Cl)cc1)nc1ccccc12	71*	61*	94*	77*
COc1ccc(NC(=O)CSc2nc3ccccc3c3nc(C)nn23)cc1OC	19	20	37*	32*
CN(C)S(=O)(=O)c1ccc(C(=O)Oc2ccc(-c3ccc(C#N)cc3)cc2)cc1	3	8	18	31*
CC(C)(CNS(=O)(=O)c1cc(Cl)ccc1Cl)SCc1ccc(F)cc1	11	8	15	16
COc1ccc2nc(N(CCCn3ccnc3)C(=O)c3ccc(Cl)s3)sc2c1	25	2	42*	50*
NCCC(=O)N1CCC2(CC1)OC(=O)N(Cc1ccccc1)c1ccccc12	13	-8	-11	-4
Cc1cccc(NC(=O)c2ccn(COc3ccc(F)cc3)n2)n1	10	0	17	4
Cc1ccc(S(=O)(=O)Nc2ccc3[nH]cc(Cl)c3c2)cc1	44*	13	49*	39*
O=C(Nc1ccc(Cl)cc1)C1CCN(c2nc3nc[nH]c(=O)c3s2)CC1	-7	-5	-5	-5
Oc1cccc2c(-c3ccc(O)c4c(O)cccc34)ccc(O)c12	92*	76*	98*	94*
O=C(NCC1CC1)c1ncn2c1CN(CC1CC1)S(=O)(=O)c1ccccc1-2	11	13	4	34*
COc1ccccc1CNS(=O)(=O)c1cc(-c2cc(C)no2)ccc1OC	0	0	-8	7
CCOC(=O)c1ccc(NC(=O)COc2cccc3c2CCN(CC)C3=O)cc1	69*	1	16	14
Nc1c(-c2ccc(Cl)cc2)cnc2nc(Sc3ncc(C(F)(F)F)cc3Cl)nn12	6	30*	26	33*
COc1ccc(CNc2ccc3c(cc2=O)[C@@H](NC(C)=O)CCc2cc(OC)c(OC)c(OC)c2-3)cc1OC	-75	-21	-121	-90
CC(C)N1CCN(C(=O)CN2CCC3(CCC2=O)NC(=O)c2ccccc2O3)CC1 (centres undefined)	-13	0	-2	-6
O=C(Nc1cc(C(F)(F)F)cc(C(F)(F)F)c1)c1ccc(-c2ccccn2)s1	12	8	19	41*
Cc1cc2nc(Oc3cccc(C(F)(F)F)c3)c3ccccc3n2n1	17	7	35*	49*
CCN1CCCC1CN(Cc1cc2ccc(C)c(C)c2[nH]c1=O)C(=O)NCc1ccccc1 (centres undefined)	-36	-52	7	-217
CC(=O)Nc1cccc(NC(=O)Cn2ccc3cc(Br)ccc32)c1	62*	33*	61*	54*
CCn1nccc1-c1cc(C2CCCN(S(=O)(=O)N(C)C)C2)nc(C)n1 (centres undefined)	-2	-3	-6	11
CO\C=C(C(=O)OC)/C(C)=C\C=C\c1ccc(OCC=C(C)C)c(O)c1	22	7	40*	27
COc1ccc(C)cc1NC(=O)COc1cccc2c1OC(C)(C)C2	0	6	9	-2
SMILES	USP28 block	OTUD3 block	USP17 block	USP30 inh
O=C(CN1CCN(Cc2ccc3c(c2)OCO3)CC1)Nc1ccc(Cl)cc1C(=O)c1ccccc1	8	1	11	-8
Cc1cc(-c2cncnc2C2CCCN(C(=O)C3CC3)C2)on1 (centres undefined)	-3	-2	0	0
COc1ccc(NC(=O)CCCC(=O)c2ccccc2)c(OC)c1	6	6	5	9
O=C(COc1ccc(Cl)cc1Cl)Nc1noc2ccccc12	0	-6	40*	-13
CCCC1Cc2c(sc3nc(SCC)nc(N)c23)CO1 (centres undefined)	-14	0	81*	0
Cc1ccccc1CNS(=O)(=O)c1cc(-c2[nH]ncc2C(=O)N(C)C)oc1C	-15	-6	-10	-25
CC1CCCN(C(=O)c2cn(-c3ccc(S(=O)(=O)N4CCCC(C)C4)cn3)cn2)C1 (centres undefined)	10	11	6	38*
CCOC(=O)c1c(-c2ccccc2Cl)csc1NC(=O)CNc1cccc(O)c1	39*	-4	32*	-39
Cc1ccc(Cl)cc1NC(=O)c1cccc(-n2cnnn2)c1	-13	-4	-2	8
Cc1nc2ccc(Cl)cn2c(=O)c1NC(=O)c1c(F)cccc1F	10	5	13	8
O=C(OCC(=O)N1CCCc2ccccc21)c1ccc(O)cc1	2	0	-7	2
CCn1c(=O)c(C(=O)Nc2ccc(Br)cc2)nc2ccccc21	-2	-1	34*	-10
Cc1ccc(-n2nc(C)c3c2NC(=O)CC3C(=O)c2ccc(C)s2)c(C)c1 (centres undefined)	12	11	4	21
CC/C=C\[C@@H](O)[C@@H](O)C1=C(C)C(=O)[C@]2(O1)C(=O)N[C@@](OC)(C(=O)c1ccccc1)C2O (some centres undefined)	-17	-15	-28	-36
CCC(=O)Nc1ccccc1-c1nc2ccccc2n(CC(=O)Nc2cc(OC)ccc2OC)c1=O	40*	19	45*	85*
O=C1C/C(=C\c2cccc(Cl)c2)Cc2ccccc21	54*	27	26	39*
COc1cccc2c1C(=O)c1ccc3c(c1C2=O)C(=O)CC(C)(O)C3 (centres undefined)	0	-1	62*	22
Cn1c(=O)n(Cc2ccc(F)cc2)c2cccnc21	16	11	5	1
Cn1c(N2CCC(C(=O)NCC3CC3)CC2)nc2ccccc21	8	-2	0	-1
OCCCNc1ncnc2c1c(-c1ccccc1)c(-c1ccccc1)n2Cc1ccco1	-12	-20	0	0
COCCNc1nnc(-c2nnc(C3CC3)o2)c2ccccc12	-7	-2	-1	4
Cn1c(SCC(=O)c2ccc(F)cc2)nnc1-c1cc2ccccc2o1	12	1	73*	88*
COc1ccc2cc(C(=O)N3CCC(C(C)C(=O)NCc4cccc(F)c4)CC3)[nH]c2c1 (centres undefined)	7	5	1	2
Cc1ccccc1-c1noc(-c2cn(Cc3ccc(NC(=O)Cc4ccccc4)cc3)cn2)n1	37*	6	60*	69*
Cc1nc(NC(=O)c2ccc(F)cc2)nc2cc3c(cc12)OCO3	0	0	36*	-228
O=C(Oc1ccc(-n2cnnn2)cc1)c1ccccc1Br	2	3	33*	0
COc1cc2nc(SCc3cnc(Cl)s3)n(Cc3ccco3)c(=N)c2cc1OC	-69	-79	-58	-331
Nc1c(-c2ccccc2)nc2ccccn12	6	9	1	20

Bioassay records (PubChem)
